In the supplement of paper PMC8975748:
Structures can show the parent of a compound that is named as a salt.

System: Saccharomyces cerevisiae BY4741 SeMeCo community
Test: z-score of subpopulation abundance vs DMSO median, subpopulation auxotrophic for HM; higher = larger share of this subpopulation than in DMSO controls
Details: 10 µM; 24 h; SM minimal medium; subpopulation (auxotrophy): HM
Experimental: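 Fluorescent four-plasmid SeMeCo (self-establishing metabolically cooperating S. cerevisiae BY4741 community; plasmids pH-mRuby2, pL-mWasabi, pU-eCFP, pM-TagRFP657) was grown 24 h in minimal SM medium with each Selleck FDA-approved drug at 10 µM in 384-well plates. Cells were fixed and imaged by high-content confocal microscopy. For each auxotrophic subpopulation (and the prototroph), a z-score gives the deviation from the DMSO vehicle-control population median.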

| Compound | z-score of subpopulation abundance |
| --- | --- |
| Nc1nc2[nH]cc(CCc3ccc(C(=O)N[C@@H](CCC(=O)O)C(=O)O)cc3)c2c(=O)[nH]1 [Pemetrexed Disodium Hydrate] | -4.93 |
| CC(C(O)c1ccc(O)cc1)N1CCC(Cc2ccccc2)CC1 (stereo not given) [Ifenprodil Tartrate] | -0.88 |
| CCOc1cc(N)c([N+](=O)[O-])cc1C(=O)NC1CCN(CC2CC=CCC2)CC1 (stereo not given) [Cinitapride Hydrogen Tartrate] | 0.24 |
| Cc1ccc2c(Cl)cc(Cl)c(O)c2n1 [Chlorquinaldol] | 33.5 |
| CCn1cc(C(=O)O)c(=O)c2cc(F)c(N3CCNCC3)nc21 [Enoxacin Sesquihydrate] | 0.03 |
| Clc1ccc(C(Cn2ccnc2)OCc2c(Cl)cccc2Cl)c(Cl)c1 (stereo not given) [Isoconazole nitrate] | 3.75 |
| Cc1ccc(C(=O)C(C)CN2CCCCC2)cc1 (stereo not given) [Tolperisone HCl] | -0.34 |
| CC(C)(C)C(=O)C(Oc1ccc(Cl)cc1)n1ccnc1 (stereo not given) [Climbazole] | 9.21 |
| COc1ccc2cc([C@H](C)C(=O)O)ccc2c1 [Naproxen Sodium] | -0.61 |
| CN(CCOc1ccc(NS(C)(=O)=O)cc1)CCc1ccc(NS(C)(=O)=O)cc1 [Dofetilide] | -0.88 |
| COc1cc([C@@H]2c3cc4c(cc3[C@@H](O[C@@H]3O[C@@H]5CO[C@@H](C)O[C@H]5[C@H](O)[C@H]3O)[C@H]3COC(=O)[C@H]23)OCO4)cc(OC)c1O [Etoposide] | 0.36 |
| COc1cc(NC(C)CCCN)c2ncccc2c1 (stereo not given) [Primaquine Diphosphate] | 0.98 |
| CCCCNC(=O)NS(=O)(=O)c1ccc(C)cc1 [Tolbutamide] | -0.14 |
| C[C@]1(Cn2ccnn2)[C@H](C(=O)O)N2C(=O)C[C@H]2S1(=O)=O [Tazobactam] | -0.74 |
| Cc1nc(Nc2ccc(F)cc2)nc(N2CCc3ccccc3C2C)c1C (stereo not given) [Revaprazan Hydrochloride] | -0.33 |
| CC/C=C(\C(=O)N[C@@H]1C(=O)N2C(C(=O)OCOC(=O)C(C)(C)C)=C(COC(N)=O)CS[C@H]12)c1csc(N)n1 [Cefcapene Pivoxil Hydrochloride] | 1.27 |
| O=C(CCCN1CCN(c2ccccn2)CC1)c1ccc(F)cc1 [Azaperone] | -0.63 |
| CC[N+](CC)(CC)CC [Tetraethylammonium bromide] | 0.22 |
| COc1ccc(NS(=O)(=O)c2ccc(N)cc2)nn1 [Sulfamethoxypyridazine] | -0.15 |
| CCN(CC)CC#CCOC(=O)C(O)(c1ccccc1)C1CCCCC1 (stereo not given) [Oxybutynin] | -0.23 |

| Compound | z-score of subpopulation abundance |
| --- | --- |
| O=C(NCCO[N+](=O)[O-])c1cccnc1 [Nicorandil] | -0.61 |
| CO/N=C(\C(=O)N[C@@H]1C(=O)N2C(C(=O)O)=C(CSc3nc(=O)c(O)nn3C)CS[C@H]12)c1csc(N)n1 [Ceftriaxone Sodium Trihydrate] | -1.19 |
| NC(=O)[C@@H]1CC[C@@H]2CN1C(=O)N2OS(=O)(=O)O [Avibactam sodium] | 0.85 |
| c1ccc(-c2ccc(C(c3ccccc3)n3ccnc3)cc2)cc1 (stereo not given) [Bifonazole] | -0.61 |
| CC[C@@H]1C(=O)OC[C@@H]1Cc1cncn1C [Pilocarpine HCl] | 0.01 |
| NC12CC3CC(CC(C3)C1)C2 [Amantadine HCl] | -0.31 |
| CC(C)c1nc(N(C)S(C)(=O)=O)nc(-c2ccc(F)cc2)c1/C=C/[C@@H](O)C[C@@H](O)CC(=O)O [Rosuvastatin] | 2.17 |
| O=C1CN(/N=C/c2ccc(-c3ccc([N+](=O)[O-])cc3)o2)C(=O)N1 [Dantrolene sodium hemiheptahydrate] | 1.38 |
| CC(C)NNC(=O)c1ccncc1 [Iproniazid] | -0.24 |
| Cc1cc(/C=C/c2ccc3cc(N(C)C)ccc3[n+]2C)c(C)n1-c1ccccc1 [pyrvinium] | -0.29 |
| CO[C@@H]1[C@@H](O[C@@H]2O[C@H](C)[C@@H](O[C@H]3C[C@@](C)(O)[C@@H](O)[C@H](C)O3)[C@H](N(C)C)[C@H]2O)[C@@H](CC=O)C[C@@H](C)[C@@H](O[C@H]2CC[C@H](N(C)C)[C@@H](C)O2)/C=C/C=C/C[C@@H](C)OC(=O)C[C@H]1OC(C)=O [Acetylspiramycin (ASPM)] | 0.27 |
| CC[C@H](Nc1ncnc2[nH]cnc12)c1nc2cccc(F)c2c(=O)n1-c1ccccc1 [Idelalisib (CAL-101, GS-1101)] | -0.64 |
| C=CCN1CCCC1CNC(=O)c1cc2nn[nH]c2cc1OC (stereo not given) [Alizapride HCl] | -0.31 |
| COc1cc(NS(=O)(=O)c2ccc(N)cc2)nc(OC)n1 [SulfadiMethoxine sodium] | 0.06 |
| CC(=O)C1C(=O)C=C(C)OC1=O (stereo not given) [Sodium dehydroacetate] | 0.2 |
| COCCCN1CCC(NC(=O)c2cc(Cl)c(N)c3c2OCC3)CC1 [Prucalopride Succinate] | 0.63 |
| O=C(O)c1cc(/N=N/c2ccc(O)c(C(=O)O)c2)ccc1O [Olsalazine Sodium] | -1.16 |
| CC1=Nc2ccc(Cl)cc2S(=O)(=O)N1 [Diazoxide] | -0.62 |
| CCOC(=O)C1=C(COCCN)NC(C)=C(C(=O)OC)C1c1ccccc1Cl (stereo not given) [Amlodipine Besylate] | 4.12 |
| CN1CCN(CC(=O)N2c3ccccc3C(=O)Nc3cccnc32)CC1 [Pirenzepine dihydrochloride] | -0.85 |
